From PubChem BioAssay AID1159580 (chemical genetic matrix, 2015)
Where “and” joins values, the source holds several entries; their conditions need not be identical. Identical values can stand only once. Out of some 5,500 compounds screened, about 2,000 (36%) were called active. Not shown: some 18% with an inconclusive outcome. No stated cut-off is given here; in the data, active means normalized growth mostly below about 0.91 (no sharp cut-off); inconclusive means no clear call, values can overlap the other calls; inactive means mostly above about 0.92. The list shows a part of the results.

Experiment: chemical genetic growth profiling, strain panel (AID 1159580);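 further: tested at 20 µM; growth read once vehicle control cultures reached saturation at 30 °C; 1 = growth at the plate median or of vehicle wells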
Details: S. cerevisiae deletion strains, growth OD

Measured: normalized growth

CCCn1c(=O)c2[nH]c(C3CCCC3)nc2n(CCC)c1=O
inactive: locus YAL013W, strain DEP1, stronger effect = lower value 0.992 | locus YAL021C, strain ccr4, stronger effect = lower value 1.01 | locus YAL026C, strain drs2, stronger effect = lower value 0.984 | locus YAL030W, strain snc1, stronger effect = lower value 0.973 | locus YAL040C, strain CLN3, stronger effect = lower value 0.995 | locus YBL061C, strain skt5, stronger effect = lower value 0.989 | locus YBR009C, strain hhf1, stronger effect = lower value 0.969 | locus YBR021W, strain FUR4, stronger effect = lower value 1.01 | locus YBR023C, strain chs3, stronger effect = lower value 0.986 | locus YBR171W, strain sec66, stronger effect = lower value 0.976 | locus YBR229C, strain ROT2, stronger effect = lower value 0.992 | locus YBR231C, strain swc5, stronger effect = lower value 0.984 | locus YBR279W, strain paf1, stronger effect = lower value 1 | locus YCL011C, strain gbp2, stronger effect = lower value 0.986 | locus YCL016C, strain dcc1, stronger effect = lower value 0.98 | locus YCL029C, strain bik1, stronger effect = lower value 0.959 | locus YCL061C, strain MRC1 (second series), stronger effect = lower value 0.999 | locus YCL061C, strain MRC1, stronger effect = lower value 0.977 | locus YCL069W, strain vba3, stronger effect = lower value 0.98 | locus YCR088W, strain abp1, stronger effect = lower value 0.983 | locus YDL005C, strain med2, stronger effect = lower value 0.992 | locus YDL035C, strain GPR1, stronger effect = lower value 0.981 | locus YDL040C, strain nat1, stronger effect = lower value 0.984 | locus YDL074C, strain BRE1, stronger effect = lower value 0.973 | locus YDL101C, strain DUN1, stronger effect = lower value 0.992 | locus YDL134C, strain PPH21, stronger effect = lower value 0.993 | locus YDL185W, strain tfp1, stronger effect = lower value 0.926 | locus YDL192W, strain arf1, stronger effect = lower value 0.977 | locus YDR001C, strain nth1, stronger effect = lower value 0.986 | locus YDR069C, strain doa4, stronger effect = lower value 0.976 | locus YDR101C, strain arx1, stronger effect = lower value 0.976 | locus YDR137W, strain rgp1, stronger effect = lower value 0.954 | locus YDR150W, strain NUM1, stronger effect = lower value 0.968 | locus YDR159W, strain sac3, stronger effect = lower value 0.968 | locus YDR162C, strain NBP2, stronger effect = lower value 0.998 | locus YDR195W, strain ref2 0.947 | locus YDR297W, strain sur2, stronger effect = lower value 0.99 | locus YDR318W, strain mcm21, stronger effect = lower value 0.964 | locus YDR334W, strain swr1, stronger effect = lower value 0.988 | locus YDR335W, strain msn5, stronger effect = lower value 0.987 | locus YDR363W, strain ESC2, stronger effect = lower value 1.01 | locus YDR388W, stronger effect = lower value 0.96 | locus YDR392W, strain spt3, stronger effect = lower value 0.839 | locus YDR502C, strain sam2, stronger effect = lower value 0.98 | locus YEL003W, strain gim4, stronger effect = lower value 0.985 | locus YEL037C, strain rad23, stronger effect = lower value 0.991 | locus YEL061C, strain CIN8 (second series), stronger effect = lower value 0.987 | locus YEL061C, strain CIN8, stronger effect = lower value 0.994 | locus YER002W, strain NOP16, stronger effect = lower value 1.01 | locus YER015W, strain faa2, stronger effect = lower value 1 | locus YER016W, strain bim1, stronger effect = lower value 0.98 | locus YER110C, stronger effect = lower value 0.949 | locus YER111C, strain swi4, stronger effect = lower value 0.993 | locus YER155C, strain BEM2 (second series), stronger effect = lower value 0.921 | locus YER155C, strain BEM2, stronger effect = lower value 0.995 | locus YER167W, strain BCK2, stronger effect = lower value 0.971 | locus YFR010W, strain ubp6, stronger effect = lower value 0.992 | locus YGL078C, strain dbp3, stronger effect = lower value 0.967 | locus YGL086W, strain mad1, stronger effect = lower value 0.98 | locus YGL167C, strain pmr1, stronger effect = lower value 0.982 | locus YGL173C, strain kem1, stronger effect = lower value 0.983 | locus YGL227W, strain vid30, stronger effect = lower value 0.98 | locus YGL240W, strain doc1, stronger effect = lower value 0.989 | locus YGL248W, strain PDE1, stronger effect = lower value 0.995 | locus YGL253W, strain hxk2, stronger effect = lower value 0.992 | locus YGR078C, strain PAC10, stronger effect = lower value 0.985 and 0.986 | locus YGR135W, strain pre9, stronger effect = lower value 1 | locus YGR229C, strain SMI1, stronger effect = lower value 0.996 and 0.953 | locus YGR252W, strain gcn5, stronger effect = lower value 0.926 | locus YHR013C, strain ard1, stronger effect = lower value 0.928 | locus YHR027C, strain rpn1, stronger effect = lower value 0.988 | locus YHR030C, strain SLT2, stronger effect = lower value 0.984 | locus YHR079C, strain IRE1 (second series), stronger effect = lower value 0.975 | locus YHR094C, strain hxt1, stronger effect = lower value 0.963 | locus YHR129C, strain ARP1, stronger effect = lower value 0.985 | locus YHR142W, strain chs7, stronger effect = lower value 0.988 | locus YHR200W, strain rpn10, stronger effect = lower value 0.963 | locus YIL066C, strain RNR3, stronger effect = lower value 0.972 | locus YIL073C, strain SPO22, stronger effect = lower value 0.914 | locus YIL125W, strain kgd1, stronger effect = lower value 0.985 | locus YIR030C, strain dcg1, stronger effect = lower value 0.977 | locus YJL092W, strain hpr5, stronger effect = lower value 1 | locus YJL095W, strain BCK1 (second series), stronger effect = lower value 0.981 | locus YJL095W, strain BCK1, stronger effect = lower value 0.996 | locus YJL115W, strain asf1, stronger effect = lower value 0.994 | locus YJL129C, strain trk1, stronger effect = lower value 0.943 | locus YJL134W, strain LCB3, stronger effect = lower value 0.979 | locus YJL154C, strain vps35, stronger effect = lower value 0.979 | locus YJL164C, strain tpk1, stronger effect = lower value 0.988 | locus YJL166W, strain qcr8, stronger effect = lower value 0.988 | locus YJL168C, strain set2, stronger effect = lower value 0.971 | locus YJL187C, strain SWE1 (second series), stronger effect = lower value 0.982 | locus YJL187C, strain SWE1, stronger effect = lower value 0.995
